Sampled rows, rich in hits. Any-hit rate of the full collection: about 0.9%.
A1 inh: blocks A1 activity. MEF A1-2A-BIM cells, caspase-Glo luminescence, 3 h; percent of clofoctol signal, DMSO as zero. AID 2241. 21,000 tested, 0.51% active. caspase activation, % (test concentration not listed);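 active = most replicate scores above 10, or exactly half above 10 with mean activity above 10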;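 also: effector caspase 3 and 7 activity cleaving a DEVD luciferin substrate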
BJeLR viability: lowers viability of BJeLR cells; BJeLR fibroblasts viability, CellTiterGlo ATP luminescence, 48 h; HRASV12, hTERT and SV40 LT/ST transformed; viability loss activity score, % (concentration not given with the values); 30,000 tested, 0.64% active; AID 2275; in the data active = viability loss activity score above about 50%;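 also: higher score means fewer live cells and less ATP luminescence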
Large screens that a line does not name were inactive.

O=C1/C(=C/c2ccc(N3CCOCC3)cc2)Cc2ccccc21	none (no result: A1 inh)
CCCc1ccc(O)c(N)c1	none
COc1ccc(NC(=O)CC2C(=O)N(c3ccccc3)C(=O)N2C(C)C)cc1 (stereo not given)	none (no result: A1 inh)
CCN(Cc1ccccc1)C(=O)CSc1nc2nc(C)c(Cc3ccccc3Cl)c(C)n2n1	none (no result: A1 inh)
CC1(C)CC(=O)C=C(Sc2nc3ccccc3o2)C1	BJeLR viability 76
COc1ccc(CCNc2nc(SCC(=O)c3ccc(F)cc3)nc3ccccc23)cc1OC	A1 inh 16
O=C(c1ccc2c(c1)C(=O)c1ccccc1-2)c1ccccc1Br	none
COc1ccc(C2CC(=O)C3=C(C2)Nc2ccccc2N(C(C)=O)C3c2ccccc2)cc1 (stereo not given)	none
O=C(CCn1c(SCc2ccc(F)cc2)nc2c(sc3ccccc32)c1=O)NCC1CCCO1 (stereo not given)	none (no result: A1 inh)
O=C1CC(=O)N(c2ccccc2)N1c1ccccc1	none
CCCc1ccc(-c2c(C)sc(N)c2C#N)cc1	A1 inh 12
O=C1C(c2c(O)[nH]c3ccccc23)=Nc2ccccc21	none
Cc1ccc(NC(=O)CSc2nc3c(sc4ccccc43)c(=O)n2CC2CCCO2)cc1C (stereo not given)	A1 inh 33
CCOC(=O)c1cnc(S/C=C/C(=O)c2ccc(C)cc2)nc1N	BJeLR viability 90
O=C(CSc1nc2ccccc2o1)OCc1ccccc1	none
CN(C)c1ncnc2c1ncn2C1OC(CO)C(N)C1O (stereo not given)	none
CCOC(=O)c1cnc(N2CCOCC2)nc1N	none
O=C1C(SCCO)=C(SCCO)C(=O)c2ccccc21	BJeLR viability 117
CC(=O)OC[C@]12[C@H](OC(C)=O)[C@H](OC(C)=O)[C@@H]3[C@@H](OC(C)=O)[C@@]14O[C@@]3(C)COC(=O)c1ncccc1CC[C@H](C)C(=O)O[C@@H]([C@H](O)[C@@H]2OC(=O)c1ccccc1)[C@]4(C)O	BJeLR viability 51
O=C(NCCC1=CCCCC1)c1ccc2c(c1)sc1nc(-c3ccccc3)cn12	none
O=C(NC1CCCCCCC1)c1nnc(-c2cccc(Cl)c2)o1	none (no result: A1 inh)
CCCNC(=O)c1ccc2c(c1)sc1nc(-c3ccccc3)cn12	none
COc1cc([C@@H]2c3cc4c(cc3[C@@H](OC3OC5COC(C)OC5C(O)C3O)[C@H]3COC(=O)[C@H]23)OCO4)cc(OC)c1O (stereo not given in full)	BJeLR viability 52
CCN1C(=O)C(CC(=O)Nc2ccc(F)cc2)N(CCc2ccccc2)C1=S (stereo not given)	none (no result: A1 inh)
CC1OC(O[C@H]2CC[C@@]3(C)C(CC[C@]4(C)C3CC=C3C5CC(C)(C)CC[C@]5(C(=O)OC5OC(CO)C(OC6OC(CO)C(O)C(O)C6O)C(O)C5O)CC[C@]34C)C2(C)C)C(O)C(O)C1OC1OCC(O)(COC2OCC(O)C(OC3OCC(OC4OCC(O)(CO)C4O)C(O)C3O)C2O)C1O (stereo not given in full)	none
CCC(C)n1c(SCc2ccccc2Cl)nc2ccsc2c1=O (stereo not given)	none
Cc1cc(C)cc(NC(=O)CN2C(=O)CCc3ccccc32)c1	A1 inh 11
CC1(C)CC[C@]2(C(=O)OC3OC(CO)C(O)C(O)C3O)CC[C@]3(C)C(=CCC4[C@@]5(C)CC[C@H](OC6OC(C(=O)O)C(O)C(O)C6O)C(CO)(CO)C5CC[C@]43C)[C@@H]2C1 (stereo not given in full)	BJeLR viability 133
COc1ccc(C(c2ccc3cccnc3c2O)N2CCOCC2)cc1 (stereo not given)	A1 inh 43
CC(=O)OC[C@]12[C@@H](OC(C)=O)C[C@@H]3[C@@H](OC(=O)c4ccccc4)[C@]1(OC3(C)C)[C@H](C)C[C@H](OC(=O)c1ccccc1)[C@@H]2OC(C)=O	none
S=c1ccc(-c2ccc(Cl)cc2)nn1-c1ccccc1	none (no result: A1 inh)
COc1ccc(/C=C2/Oc3ccccc3N(CC(=O)O)C2=O)cc1	none
C[C@@H]1O[C@@H](O[C@H]2[C@H](O[C@H]3CC[C@@]4(C)C(CC[C@]5(C)C4CC=C4[C@@H]6CC(C)(C)CC[C@]6(C(=O)O[C@@H]6O[C@H](CO[C@@H]7O[C@H](CO)[C@@H](O)[C@H](O)[C@H]7O)[C@@H](O)[C@H](O)[C@H]6O)CC[C@]45C)[C@]3(C)CO)OC[C@H](O)[C@@H]2O)[C@H](O)[C@H](O)[C@H]1O (stereo not given in full)	none
CS(=O)c1sc(C(=O)OCc2ccccc2)c2c1C(=O)CC(C)(C)C2 (stereo not given)	BJeLR viability 116
COc1cc([C@@H]2c3cc4c(cc3C(OC3O[C@@H]5COC(C)O[C@H]5[C@H](O)[C@H]3O)C3COC(=O)[C@@H]32)OCO4)cc(OC)c1O (stereo not given in full)	none
COc1ccc(-c2c(C)nn3c(N4CCC(C)CC4)cc(C)nc23)cc1OC	none
Cc1cc2cc(CNC(=O)C34CC5CC(CC(C5)C3)C4)ccc2[nH]1	none (no result: A1 inh)
C=C1C(=O)O[C@@H]2C=C(C)[C@@H]3CC[C@@](C)(O)[C@@H]3C[C@H]12	none
NC(=O)CSc1ccc(-c2ccncc2)nn1	none
COc1cc2ncnc(Nc3cccc(O)c3)c2cc1OC	A1 inh 12
O=C1C=CC(=O)N1c1ccccc1	BJeLR viability 127
COc1cc(Nc2nc(SCC(=O)c3ccc(O)c(O)c3)nc3ccccc23)cc(OC)c1	none
CCN(CC)C1=N/C(=C/c2ccccc2)C(=O)N1c1ccc(Cl)cc1	none
Cc1cc(C)cc(NC(=O)CN2C=NS(=O)(=O)c3ccccc32)c1	none
CC1=NNC(=O)/C1=C\c1cn(-c2ccccc2)nc1-c1ccc(F)cc1	A1 inh 96, BJeLR viability 88
CC1(C)CC[C@@]2(C(=O)O[C@@H]3O[C@H](CO)[C@@H](O)[C@H](O)[C@H]3O)C(C1)C1=CCC3[C@@]4(C)CC[C@@H](O[C@@H]5O[C@H](C(=O)O)[C@@H](O[C@@H]6OC[C@@H](O)[C@H](O)[C@H]6O)[C@H](O)[C@H]5O)C(C)(C)C4CC[C@@]3(C)[C@]1(C)C[C@H]2O (stereo not given in full)	none
O=C(Nc1cccc(Br)c1)c1cccc2c1C(=O)c1ccccc1-2	A1 inh 26
CC(C)c1ccc(NC(=O)NCCS(C)=O)cc1 (stereo not given)	none (no result: A1 inh)
COc1cc2c(C(=O)N3CCC4(CC3)OCCO4)cn(CC(C)C)c(=O)c2cc1OC	none (no result: A1 inh)
CCc1c(C)c(C#N)c2nc3ccccc3n2c1N1CCN(CCO)CC1	none (no result: A1 inh)
C[C@@H]1O[C@@H](O[C@H]2[C@H](O)[C@@H](O)[C@H](OC[C@H]3O[C@@H](OC(=O)[C@]45CCC(C)(C)CC4C4=CCC6[C@@]7(C)CC[C@H](O)C(C)(C)C7CC[C@@]6(C)[C@]4(C)CC5)[C@H](O)[C@@H](O)[C@@H]3O)O[C@@H]2CO)[C@H](O)[C@H](O)[C@H]1O (stereo not given in full)	BJeLR viability 125
C=C1C(=O)O[C@H]2C3=C(C)CCC[C@]3(C)C(=O)C[C@@H]12	BJeLR viability 53
CC1(C)CC[C@]2(C(=O)O[C@@H]3O[C@H](CO)[C@@H](O)[C@H](O)[C@H]3O)CC[C@]3(C)C(=CCC4[C@@]5(C)CC[C@H](O[C@@H]6O[C@H](C(=O)O)[C@@H](O[C@@H]7O[C@H](CO)[C@@H](O)[C@H](O)[C@H]7O)[C@H](O)[C@H]6O)C(C)(C)C5CC[C@]43C)C2C1 (stereo not given in full)	none
CN1CCN(S(=O)(=O)c2ccc(Br)cc2)CC1	none
Cc1ccc(OCCN2CCN(c3cc(C)c(C#N)c4nc5ccccc5n34)CC2)cc1	none
C=CCN(C(=O)c1cc2c(=O)oc3ccc(C)cc3c2s1)c1ccccc1	none (no result: A1 inh)
CCOC(=O)c1ccc(Nc2cc(C)nc(C)c2C(=O)OCC)cc1	none (no result: A1 inh)
C=C(C(=O)O[C@H]1C[C@]2(C)C(C(C=O)CC[C@H]2O)[C@H]2OC(=O)C(=C)[C@H]12)C(O)CO (stereo not given in full)	none
Cc1ccc(-c2nn(-c3ccccc3)cc2/C=N/O)cc1	none
CN1CC(=O)NC1=NC(=O)C1CCCN(S(=O)(=O)c2ccc3c(c2)oc(=O)n3C)C1 (stereo not given)	none (no result: A1 inh)
COC(=O)c1ccc(Nc2cc(C)nc3ccccc23)cc1	BJeLR viability 62
Cc1ccc(-c2nc(CSCC(=O)NC3CC3)c(C)o2)cc1	none (no result: A1 inh)
Oc1c(C(c2ccncc2)N2CCCC2)ccc2cccnc12 (stereo not given)	none
Cc1nc(C(F)(F)F)ccc1C(=O)Oc1ccccc1N1CCCCC1	none
Cc1ccc(-n2nnc3c(SCC(=O)N4CCCC4)ncnc32)cc1	none
CCn1c(C(=O)O)c(CNC2CCC(C)CC2)c2ccccc21 (stereo not given)	none (no result: A1 inh)
CCc1ccccc1NC(=O)CCN1C(=O)c2ccccc2C1=O	none
CCOC(=O)Cn1c(=O)oc2cc(S(=O)(=O)Nc3cccc(CC)c3)ccc21	none (no result: A1 inh)
O=C1c2ccccc2-[n+]2ccc3c([nH]c4ccccc43)c21	BJeLR viability 130

Bioassay records as filed in PubChem BioAssay.
